For 40 compounds, Potency results are on record in PubChem BioAssay AID602475 (National Center for Advancing Translational Sciences (NCATS), 2012).

Records with an inconclusive call do not appear. Entries that show only a call come without a potency. Calls of active or inactive are those of the source. Calls come from the whole dose curve; as a rule, active = well fitted inhibition curve with a large enough effect; inconclusive = small, poorly fitted or top-dose-only effect; inactive = no such curve, though single readings can be large or run the other way.

Luciferin 4-monooxygenase (Photinus pyralis), sequence (P08659 whole entry, looked up): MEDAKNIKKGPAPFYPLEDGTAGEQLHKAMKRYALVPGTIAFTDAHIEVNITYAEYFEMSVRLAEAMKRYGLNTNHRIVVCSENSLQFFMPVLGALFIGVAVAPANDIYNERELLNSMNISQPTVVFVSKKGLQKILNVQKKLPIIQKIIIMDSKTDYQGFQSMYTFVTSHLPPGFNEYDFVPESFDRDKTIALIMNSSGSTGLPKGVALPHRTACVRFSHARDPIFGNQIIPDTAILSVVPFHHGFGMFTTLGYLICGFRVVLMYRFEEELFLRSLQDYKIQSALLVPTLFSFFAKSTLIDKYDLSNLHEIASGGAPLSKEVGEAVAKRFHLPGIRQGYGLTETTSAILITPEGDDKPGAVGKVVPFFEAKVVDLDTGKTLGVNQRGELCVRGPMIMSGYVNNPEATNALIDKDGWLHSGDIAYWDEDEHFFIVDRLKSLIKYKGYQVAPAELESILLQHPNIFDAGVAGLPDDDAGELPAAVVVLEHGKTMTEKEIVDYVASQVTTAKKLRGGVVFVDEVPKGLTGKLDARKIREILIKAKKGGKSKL

In the experiment the target is Luciferin 4-monooxygenase (Photinus pyralis) (UniProt P08659). Briefly: FLuc inhibitory activity for the follow-up compounds in a biochemical assay with an in-house formulation of detection reagent. Conditions: purified FLuc, luminescence; series mostly up to 25.6 µM. From the text:
NCGC Assay Overview: Firefly (Photinus pyralis) luciferase is one of the most commonly used transcriptional reporters. It is considered one of the more dynamically responsive reporters - that is, responsive to changes in reporter transcription - as it requires no post-translational modifications and is enzymatically active directly after protein synthesis (Wood, 1998). With no endogenous expression in mammalian cells and without the requirement of external excitation, it offers very little background signal, thus generally providing excellent signal to background for most assays. Previous profiling work to determine the prevalence of compounds that affect FLuc enzymatic activity (PubChem AID 411) identified that ~3% of the MLSMR library (then at ~72K) inhibited FLuc (Auld et al., 2008). […] Of the compounds identified in this profile that inhibited FLuc, 151 compounds were selected for further analysis, in an effort to better understand their mode of inhibiting FLuc. The assay described here was to determine the activity of the compounds in a FLuc assay that used an in-house formulation of detection reagent.
NCGC Assay Protocol Summary: Reagents: 300mM Tris-HCl, 300mM Trizma base, 300mM MgCl, 1% Triton-X100, 5mM DTT, 500uM Coenzyme A trilithium salt (Sigma #C3019),450uM ATP (Sigma #A7699), 1mM D-luciferin sodium salt monohydrate (Biosynth #L8240); 10nM P. pyralis luciferase (Sigma #L9506) Control compounds used were two known firefly luciferase inhibitors (3-(5-(3-chlorophenyl)-1,2,4-oxadiazol-3-yl)benzoic acid and 5-(2-fluorophenyl)-3-phenyl-1,2,4-oxadiazole), and DMSO. Assay Summary: Six microliters of buffer containing firefly luciferase (final concentrations: 50mM Tris acetate, 10nM P. pyralis luciferase) are dispensed into each well of a Greiner white, solid-bottom 1536-well format plate using a flying reagent dispenser (FRD). These assay plates were then treated with 23nL of compound or DMSO using a Kalypsys pin tool, which allows for delivery of a 12-point intraplate titration of each compound to the assay plate (quantitative HTS), with final compound concentrations ranging from approximately ~25uM to 0.1nM. Three microliters of 3X in-house detection reagent was then delivered by FRD to each well (final concentrations in assay: 300mM Tris-HCl, 300mM Trizma base, 300mM MgCl, 1% Triton-X100, 5mM DTT, 500uM Coenzyme A trilithium salt, 450uM ATP, 1mM D-luciferin sodium salt monohydrate). Luciferase activity was then measured using a ViewLux CCD imager (PerkinElmer), with an average exposure time of 2-30 seconds (2X binning, medium/high gain).
On to `O=C(O)c1cccc(NC(=O)c2ccccc2NC(=O)c2ccccc2F)c1`, for which the Potency result is “inactive”.

For the compound `O=C(Nc1ccc(-c2nc3ccccc3s2)cc1)C1=COCCO1`, the Potency was 2.46 µM (active).

For the compound `COc1ccc(CC(=O)Nc2cccc(C(=O)Nc3ccccc3C(=O)O)c2)cc1OC`, the Potency result was “inactive”. The same measure for `O=C(Nc1ccccc1C(=O)Nc1ccccc1C(=O)O)c1ccccc1`: “inactive”; for `Cc1ccc(NS(=O)(=O)c2ccc(Cl)c(C(=O)Nc3cccc(C(=O)O)c3)c2)cc1`: “inactive”; for `O=C(Nc1ccccc1C(=O)O)c1cccc(NC(=O)c2ccccc2Cl)c1`: “inactive”. For `Cc1ccc(S(=O)(=O)N2CCOCC2)cc1C(=O)Nc1ccccc1C(=O)O`, the Potency entry was “inactive”. The same measure for `COc1ccc(C(=O)Nc2ccccc2C(=O)Nc2ccccc2C(=O)O)cc1`: “inactive”; for `COc1ccccc1C(=O)Nc1ccc(C(=O)O)cc1`: “inactive”. The result for `O=C(O)c1cccc(NC(=O)c2ccccc2NC(=O)c2ccco2)c1` reads “inactive”; that for `Nc1ccccc1C(=O)Nc1cccc(C(=O)O)c1`, “inactive”; that for `O=C(Nc1ccccc1C(=O)O)c1ccc(NC(=O)C2CCCCC2)cc1`, “inactive”. The result for `O=C(Nc1ccccc1-c1nc2ccccc2s1)c1cccnc1` reads “inactive”; that for `O=C(Nc1ccccc1C(=O)O)c1cccc(NC(=O)c2ccc(Br)o2)c1`, “inactive”; that for `CCOc1c(Cl)cc(C(=O)Nc2ccccc2C(=O)O)cc1Cl`, “inactive”. On to `COc1ccc2nc(NC(=O)c3ccc(S(=O)(=O)N4CCCC(C)C4)cc3)sc2c1` (stereo not given), for which the Potency result was “inactive”. The same measure for `O=C(Nc1cccc(-c2nc3ccccc3s2)c1)c1cc(-n2cnnc2)ccc1Cl`: “inactive”; for `CCOc1ccc2nc(NC(=O)c3ccccc3)sc2c1`: 6.19 µM (active); for `CCOc1ccc2nc(NC(=O)c3ccccn3)sc2c1`: 3.9 µM (active). `COc1ccc2nc(NC(=O)CCc3ccc(OC)c(OC)c3)sc2c1`: the Potency entry is “inactive”. With `Cn1c(N/N=C/c2cc3ccccc3nc2Cl)nc2ccccc21`, the Potency entry is “inactive”. Take `O=C(COC(=O)c1ccccc1[N+](=O)[O-])c1ccc2c(c1)OCO2`: the Potency is 0.0619 µM (active). The result for `COc1cc(OC)cc(-c2nc3ccccc3s2)c1` reads “inactive”; that for `O=C(O)c1cccc(NC(=O)c2ccc(Cl)c(S(=O)(=O)N3CCCCCC3)c2)c1`, “inactive”. The result for `Cc1c(NC(=O)c2cc(-n3cnnc3)ccc2Cl)cccc1-c1nc2ccccc2s1` reads “inactive”. The result for `CCOc1ccc2nc(NC(=O)Cc3cccs3)sc2c1` reads “inactive”; that for `COc1ccccc1C(=O)Nc1ccc(C(=O)Nc2ccccc2C(=O)O)cc1`, “inactive”. Regarding `Cc1ccc(C(=O)Nc2ccc(C(=O)O)cc2)cc1S(=O)(=O)NCc1ccccc1`, the Potency entry was “inactive”. For `Cc1ccc2sc(-c3ccc(N)cc3)nc2c1`, the Potency was 6.19 µM (active). The result for `Cc1c(NC(=O)C(C)(C)C)cccc1-c1nc2ccccc2s1` reads “inactive”; that for `O=C(Cc1ccc(Cl)cc1)Nc1cccc(C(=O)Nc2ccccc2C(=O)O)c1`, “inactive”; that for `CC(C)(C)C(=O)Nc1ccc(-c2nc3ccccc3s2)cc1`, 0.0219 µM (active). For `CCOC(=O)N1CCN(CC(=O)Nc2nc3ccc(OC)cc3s2)CC1`, the Potency result was “inactive”.

On to `Nc1ccc(-c2nc3cc(N)ccc3s2)cc1`, for which the Potency is 8.74 µM (active).

In the case of `Cc1ccc(C(=O)O/N=C(\N)c2ccccn2)cc1`, the Potency was 0.0619 µM (active). The result for `O=C(O)c1ccc(NC(=O)c2cccc(C(=O)Nc3ccc(C(=O)O)cc3)c2)cc1` reads “inactive”; that for `CC(C)(C)NC(=O)c1ccccc1-c1nc2ccccc2s1`, “inactive”; that for `CCn1c(C)nc2cc(-c3nc4n(n3)Cc3ccccc3-4)ccc21`, 0.155 µM (active). The result for `Nc1ccccc1-c1nc2ccccc2s1` reads “inactive”. Take `Cc1ccc(C(=O)Nc2cccc(C(=O)O)c2)cc1`: the Potency was 13.8 µM (active).
